{"source": "PubChem BioAssay AID651718", "about": "(The Scripps Research Institute Molecular Screening Center, 2012)", "note": "The campaign covered roughly 360,000 compounds. About 2,700 (0.75%) were called active. The list comes from a sample in which actives are over-represented; it also holds similar structures and randomly drawn compounds. Unmarked numbers belong to inactive results. No stated cut-off is given here; in the data, active means inhibition above about 4.5%; inactive means the rest."}
{"tested_on": "Methionine sulfoxide reductase A (Bos taurus)", "experiment": "bovine MsrA enzyme inhibitors, primary screen, biochemical, absorbance, HTS (AID 651718);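 further: 0% = vehicle wells with enzyme and 100% = reference inhibitor wells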", "settings": "purified bovine MsrA, absorbance read-out; at 15.5 µM; active compounds read high"}
{"compound": "O=C(NN=Cc1ccco1)C(=O)Nc1ccc(Cl)c([N+](=O)[O-])c1", "inhibition": "-0.74%"}
{"compound": "COc1ccc2[nH]c(C(=O)N/N=C/c3cc(OC)c(OC)c(OC)c3)cc2c1", "inhibition": "6.03% (active)"}
{"compound": "CCC(C(=O)OC)n1cnc2scc(-c3ccc(C)cc3)c2c1=O", "note": "(stereo unspecified)", "inhibition": "2.62%"}
{"compound": "Cn1nnnc1SCC(=O)Nc1sccc1C(N)=O", "inhibition": "0.13%"}
{"compound": "CCOC(=O)Cn1c2c(n(-c3ccc(F)cc3)c1=O)C=C(c1ccccc1)[C@@H](C)C(C(=O)N(C)C1CCCCC1)=C2", "inhibition": "-0.4%"}
{"compound": "C[N+](C)(C)CCOP(=O)([O-])OC[C@H](O)CO", "inhibition": "0.34%"}
{"compound": "COc1ccc2[nH]c(=O)c(CNc3ccc(C)c(C)c3)cc2c1", "inhibition": "1%"}
{"compound": "COC(=O)/C(C#N)=C/c1occc1C", "inhibition": "5.68% (active)"}
{"compound": "O=C(NC(Cc1c[nH]c2ccccc12)C(=O)N/N=C/c1ccc(Br)cc1)c1cccs1", "note": "(stereo unspecified)", "inhibition": "1.85%"}
{"compound": "C[C@@H]1CN([C@H](C)CO)C(=O)CCCn2cc(nn2)CO[C@H]1CN(C)C(=O)Nc1ccc(N2CCCCC2)cc1", "inhibition": "0.88%"}
{"compound": "CCc1ccc(Oc2coc3cc(OC(=O)c4cc5ccccc5oc4=O)ccc3c2=O)cc1", "inhibition": "1.04%"}
{"compound": "COc1ccc(S(=O)(=O)N(C)CC(=O)N2CCCC2)cc1Cl", "inhibition": "-0.26%"}
{"compound": "CCOC(=O)C(=Cc1ccccc1)C(=O)c1ccccc1", "inhibition": "0.49%"}
{"compound": "Cc1cc(N2CCN(C(=O)OC(C)(C)C)C[C@H]2C)ccc1N1CCN(Cc2ccccc2)[C@H](C)C1", "inhibition": "-0.82%"}
{"compound": "O=C(Cc1ccccc1)Nc1cccc(C(=O)N/N=C/c2ccco2)c1", "inhibition": "2.33%"}
{"compound": "Cc1ccc(OCCCC(=O)Nc2ccc(N3CCOCC3)cc2)cc1", "inhibition": "-1.28%"}
{"compound": "O=C(COC(=O)/C=C/c1cn(-c2ccccc2)nc1-c1cccnc1)Nc1ccc(Cl)cc1Cl", "inhibition": "0.05%"}
{"compound": "COc1ccc(S(=O)(=O)NC(C)c2ccccc2)cc1C(=O)N1CCCCC1", "note": "(stereo unspecified)", "inhibition": "0.8%"}
{"compound": "CCN(CC)CCCC(C)n1c2nc(=O)[nH]c(=O)c-2nc2cc(Cl)ccc21", "note": "(stereo unspecified)", "inhibition": "14.4% (active)"}
{"compound": "O=C(O)c1ccc(N/N=C/c2ccc3ncccc3c2)cc1", "inhibition": "5.15% (active)"}
{"compound": "Cc1ccc(N2CCN(C3=NC(=O)/C(=C\\c4cccs4)S3)CC2)cc1", "inhibition": "5.14% (active)"}
{"compound": "NC(=O)c1ccc(Nc2ccc3c(c2)CCC3)c([N+](=O)[O-])c1", "inhibition": "13.9% (active)"}
{"compound": "COCCNC(=S)N(CCc1c(C)[nH]c2ccc(C)cc12)Cc1cccnc1", "inhibition": "-1.51%"}
{"compound": "CSc1ccc(/C=C/C(=O)NC23CC4CC(CC(C4)C2)C3)cc1", "inhibition": "3.33%"}
{"compound": "C[C@H]1[C@H](c2ccccc2)Oc2cc(Br)ccc2S(=O)(=O)N1Cc1cccc(F)c1", "inhibition": "-0.62%"}
{"compound": "COc1cc(/C=N/Nc2nn3cnnc3c3ccccc23)cc(OC)c1OC", "inhibition": "5.31% (active)"}
{"compound": "C#CCN([C@@H](C)C(=O)OCC)S(=O)(=O)c1ccc(Br)cc1F", "inhibition": "-0.88%"}
{"compound": "Cc1ccc(/C=N/NC(=S)NC2CCCCC2)o1", "inhibition": "4.73% (active)"}
{"compound": "Cc1sc(NC(=O)C2=COCCO2)c(C#N)c1C", "inhibition": "0.89%"}
{"compound": "COC(=O)[C@]12C[C@H](CC(=O)NCc3cccc(C(F)(F)F)c3)C(=O)N(Cc3ccc4c(c3)OCO4)C1=C[C@H](COCc1ccccc1)O[C@@H]2C", "inhibition": "0.87%"}
{"compound": "CCC1SC2=NCCN2C1(O)c1ccc(Cl)cc1", "note": "(stereo unspecified)", "inhibition": "-0.53%"}
{"compound": "O=C(N[C@H](C(=O)N1CCC[C@H]1C(=O)NCCc1ccccc1Cl)c1ccccc1)c1ccccc1", "inhibition": "-1.55%"}
{"compound": "COc1cc(Nc2nc3ccc(Cl)cc3n3cnnc23)cc(OC)c1OC", "inhibition": "-1.86%"}
{"compound": "CCCCN1C(=O)C(CC(=O)NCc2cccs2)CC(C(=O)N2CCOCC2)=C1C", "note": "(stereo unspecified)", "inhibition": "0.14%"}
{"compound": "CC(=O)Nc1ccc(S(=O)(=O)Oc2ccc(/C=N/N=C3/NC(=O)C(CC(=O)O)S3)cc2)cc1", "note": "(stereo unspecified)", "inhibition": "5.33% (active)"}
{"compound": "CN1C(=O)C(Br)(Br)CC1c1cccnc1", "note": "(stereo unspecified)", "inhibition": "1.57%"}
{"compound": "COc1cc(OC)cc(C(=O)NCCSCc2ccc(Cl)cc2)c1", "inhibition": "-2.11%"}
{"compound": "Nc1[nH]c(C(=O)c2ccccc2)c(-c2ccc(Cl)cc2Cl)c1C(=O)c1ccccc1", "inhibition": "-0.16%"}
{"compound": "O=c1c2ccccc2nnn1CSc1nc2sc3c(c2c(=O)n1CC1CCCO1)CCC3", "note": "(stereo unspecified)", "inhibition": "-0.37%"}
{"compound": "COC(=O)CSc1nnc(NC(=O)CCc2ccccc2)s1", "inhibition": "0.95%"}
{"compound": "COc1ccc(/C=N/Nc2ncnc3sc4c(c23)CCCC4)cc1O", "inhibition": "4.5%"}
{"compound": "CN1CCNC(=O)C1CC(=O)NCCC1=CCCCC1", "note": "(stereo unspecified)", "inhibition": "2.03%"}
{"compound": "COc1ccc(-c2ccccc2C2Cc3nnccc3CN2C(=O)Nc2ccccc2)cc1", "note": "(stereo unspecified)", "inhibition": "2.13%"}
{"compound": "Cc1ccc(N2C(=O)C3C4C=CC(CC4)C3C2=O)cc1Br", "note": "(stereo unspecified)", "inhibition": "-0.75%"}
{"compound": "O=C(CCC(=O)N/N=C/c1ccc(Br)o1)N/N=C/c1ccc(Br)o1", "inhibition": "1%"}
{"compound": "CN1CCN(CC(=O)C23CC4CC(CC(C4)C2)C3)CC1", "inhibition": "-0.74%"}
{"compound": "CC(C=Cc1ccccc1)=NNS(=O)(=O)c1ccc([N+](=O)[O-])cc1", "inhibition": "0.99%"}
{"compound": "O=C(NCc1ccccc1)[C@@H]1CCCN1C(=O)[C@@H](NS(=O)(=O)c1ccc(F)cc1F)C1CCCCC1", "inhibition": "0.41%"}
{"compound": "COc1ccc(CN2CCCC(C(=O)N3CCCCC3)C2)cc1", "note": "(stereo unspecified)", "inhibition": "-0.76%"}
{"compound": "CC(C)[C@H]1COCCS(=O)(=O)N1Cc1ccccc1-c1cccc2c1sc1ccccc12", "inhibition": "1.34%"}
{"compound": "CC(=O)N1N=C(c2ccncc2)OC1(Cc1ccccc1)Cc1ccccc1", "inhibition": "11.8% (active)"}
{"compound": "CCCCCCc1cc2cc(-c3nnc(-c4cccc(OC)c4)o3)c(=O)oc2cc1O", "inhibition": "-0.59%"}
{"compound": "O=C(Cc1ccccn1)c1ccc(O)cc1O", "inhibition": "4.91% (active)"}
{"compound": "Cc1cc(C(=O)NNC(=S)NC(C)c2ccccc2)cs1", "note": "(stereo unspecified)", "inhibition": "0.13%"}
{"compound": "Nc1nnnn1/N=C/c1cccc(Br)c1", "inhibition": "0.5%"}
{"compound": "O=C(Cn1nnc(-c2ccccc2)n1)N/N=C/c1ccc(-c2ccc(Cl)cc2)o1", "inhibition": "1.47%"}
{"compound": "CC(C(=O)Nc1ccccc1-c1ccccc1)N1CCOCC1", "note": "(stereo unspecified)", "inhibition": "0.29%"}
{"compound": "CCC(=O)Nc1c(S(=O)(=O)c2ccccc2)c2nc3ccccc3nc2n1Cc1ccccc1", "inhibition": "2.69%"}
{"compound": "COC(=O)Cn1cnc2scc(-c3ccc(C)c(C)c3)c2c1=O", "inhibition": "4.6% (active)"}
{"compound": "COC(=O)C1=C(C(=O)OC)C2C=C(C(C)C)C1C(=O)C2(C)O", "note": "(stereo unspecified)", "inhibition": "0.16%"}
{"compound": "CC(C(=O)NC1CCCC1)N1CCN(S(=O)(=O)c2ccccc2Cl)CC1", "note": "(stereo unspecified)", "inhibition": "-0.92%"}
